# Spn MK inh – S. pneumoniae mevalonate kinase inhibition; AID 555; actives 0.48% (n = 65,000); purified MK, PK/LDH-coupled NADH absorbance 340 nm; inhibition, % at 10 µM;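 active means ranked among the strongest by inhibition in the single 10 µM screen, a fixed top-ranked set picked for dose follow-up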
# Fluor 339 460 – intrinsic fluorescence of library compounds, ex339/em460 – biochemical, MLSMR library, data from DPM-DC assay, artefact control, profiling panel. compound autofluorescence, ex339/em460 nm, NADH buffer; hits give high values; 1 = no-compound wells, NADH background. fluorescence fold increase at 10 µM. actives 5.5% (n = 65,000);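 active means at 10 µM, mean starting fluorescence two-fold or more over control wells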;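 further: signal is the first read of a kinetic run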
# A340 absorber – absorbance at 340 nm; AID 708; fold change at 10 µM; compound absorbance at 340 nm, fold over control; 65,000 tested, under 10 active;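 active means at 10 µM dose, initial 340 nm absorbance at least 2 fold that of control wells; inactive means change under 2 fold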;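 further: initial absorbance extrapolated from kinetic A340 decline of NADH oxidation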
# DPM-DC inhibit – inhibitors of Streptococcus pneumoniae diphosphomevalonate decarboxylase | purified DPM-DC, PK/LDH coupled NADH fluorescence | calls only at 10 µM | actives 0.49% (n = 65,000) | AID 556;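 active means the 320 compounds with the highest percent inhibition in the single-dose primary screen, excluding strongly autofluorescent ones, cut at about 32% in these data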;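 further: kinetic rate of NADH fluorescence loss reporting ADP formed by the decarboxylase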
# Spn PMK inh – S. pneumoniae PMK inhibition. purified PMK, PK/LDH-coupled NADH absorbance 340 nm. inhibition, % at 10 µM. actives 0.49% (n = 65,000). AID 539;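 active means top-ranked compounds by inhibition in the single 10 µM screen, taking a fixed number of the strongest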;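 further: 0% = full reaction with DMSO carrier and 100% = background rate without enzyme reaction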
# NADH coupling – inhibitors of enzymes used to reach an NAD/NADH endpoint; actives 0.02% (n = 65,000); coupled PK/LDH NADH assays, four targets; AID 774; IC50, µM (doses to about 10 µM), inactives show at the top dose inhibition;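 active means single-dose screening hits from any of four coupled enzyme assays that gave an IC50 when retested across doses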;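 further: the DPM-DC format reads NADH fluorescence rather than 340 nm absorbance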
# An asterisk follows results filed as active; i = inactive; . = no result shown; + = active, no number. Sampled rows, rich in hits. Any-hit rate of the full collection: about 6.3%.
SMILES,Spn MK inh,Fluor 339 460,A340 absorber,DPM-DC inhibit,Spn PMK inh,NADH coupling
CCOC(=O)c1c(NC(=O)c2cccs2)sc2c1CCN(C(=O)OCC)C2,0,2*,1,.,10,2%
CNC(=O)c1ccc(-c2sc3nc(N4CCOCC4)c4c(c3c2N)CCCC4)o1,12,2.2*,1.1,.,9,11%
CC1=CC(C)(C)Nc2cc(C)c(C)cc21,10,2.7*,1,i,8,7%
COc1ccc(CN2CCN(C(=O)c3ccco3)CC2)cc1OCc1ccccc1,52*,1.1,1.1,i,7,20%
COCCCn1c2nc3ccccc3nc2c2c(=O)n(-c3ccccc3OC)cnc21,7,2.4*,1.1,i,12,8%
Cc1[nH]c2ccc(-c3nnc(SCC(=O)N4CCCc5ccccc54)o3)cc2c1C,8,2,1.1,i,9,14%
COc1ccc(-c2[nH]ncc2-c2cnn(-c3ccccc3)c2)c(O)c1,7,1.1,1,i,0,3%
CCOc1ccccc1NC(=O)N1CCCC1C(=O)Nc1ccc(-n2cnnn2)c(C)c1 (stereo not given),4,1,1,i,12,5%
Cc1ccc(C(=O)c2cc3c(cc2N)OCCO3)cc1,0,1.1,1.1,i,27*,9%
CCN1CCN(CCCNC(=O)c2cn(CCOC)c(=O)c3c2c2ccccc2n3C)CC1,1,3*,1,i,6,4%
COC(=O)c1cnn2c(C)c(Cc3cccc(F)c3)c(C)nc12,4,2.1*,1.1,.,11,8%
O=c1c2ccccc2cnn1-c1nc2ccccc2s1,0,3*,0.99,.,13,3%
CCC1(C)Cc2c(sc3[nH]c(=O)[nH]c(=O)c23)CS1 (stereo not given),3,2.3*,1,.,4,4%
Cc1c(Cc2ccccc2)c(=O)oc2cc(OCc3nn[nH]n3)ccc12,0,3.8*,1.1,.,8,4%
Cn1c(C(=O)NCCC2=CCCCC2)cc2c(=O)n3ccccc3nc21,5,3.5*,1,.,9,3%
Cc1cc(OCC(=O)Nn2cnnc2)ccc1Br,1,1,1,i,10,4%
CCOC(=O)c1c(-c2ccc(OC)cc2)nc2nonc2c1N,0,1.3,1.2,i,0,3%
COc1cccc(NC(=O)N2CCN(Cc3nc4ccccc4c(=O)[nH]3)CC2)c1,5,1,1,i,3,3%
O=C(Nc1ccc(N2CCOCC2)c(Cl)c1)C1CCCCC1,8,1.1,1,i,11,7%
COc1ccccc1-c1cc(C(F)(F)F)nc(N2CCCC2)n1,6,1.4,1.1,i,0,2%
COc1ccc(OC)c(NC2c3ncccc3C(=O)N2Cc2ccco2)c1 (stereo not given),26,1.1,1.1,i,17,14%
Cc1cccc(S(=O)(=O)Nc2nc3ccccc3nc2NCc2ccco2)c1,0,1.7,1.1,i,15,8%
COc1ccc(-c2nnc(Nc3nc4c(OC)cccc4s3)o2)cc1,0,2,1.2,i,12,8%
COc1ccccc1CNC(=O)COc1ccccc1OC,6,1.1,1,i,3,4%
O=C(O)CSc1cccc2cccnc12,2,2.2*,1.1,.,6,4%
CCN1CCCC1Cn1cnc2c([nH]c3ccc(C)cc32)c1=O (stereo not given),9,2.3*,1,.,2,6%
COCCCn1c(=N)c(C(=O)NCc2ccc3c(c2)OCO3)cc2c(=O)n3ccccc3nc21,1,1.2,1.1,i,0,0%
CCCCOc1[nH]c2nc(-c3ccco3)n(Cc3ccco3)c(=N)c2c1C#N,10,1.5,1.1,i,12,11%
COCCn1c(SCC(=O)c2ccc(Cl)cc2)nnc1C(C)C,10,1.1,0.98,i,10,7%

# Source: PubChem BioAssay
